Assay results reported in PubChem BioAssay (EPA / NIEHS).
Active and inactive are the calls of the source. How the source made its calls: active means hit-call score of the fitted dose curve at least 0.9, where 1 is the maximum; inactive means score below 0.9.

Legend:
Settings in all cases: mRNA level, 48 h; actives raise or lower the signal
[1] = read-out: Glutamate-cysteine ligase catalytic (GCLC), GCLC (gene 2729); assay: LTEA_HepaRG_GCLC: Life Technologies and Expression Analysis (LTEA) Assay for Glutamate-cysteine ligase catalytic (GCLC) using HepaRG (AID 2283498)
Outline: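 Differentiated HepaRG cells exposed 48 h in serum-free induction medium, eight-point half-log series topping at 100 uM in 0.5% DMSO, duplicates. GCLC mRNA by qRT-PCR normalized to ACTB, GAPDH and POLR2A, fitted bidirectionally versus DMSO.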

[2] = read-out: growth arrest and DNA damage 45 (GADD45G), GADD45G (gene 10912); assay: LTEA_HepaRG_GADD45G: Life Technologies and Expression Analysis (LTEA) Assay for growth arrest and DNA damage 45 (GADD45G) using HepaRG (AID 2283499)
Outline: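 Gain or loss of GADD45G mRNA, quantified by TaqMan qRT-PCR against three housekeeping genes, is fitted in both directions relative to 0.5% DMSO. Human HepaRG cultures receive test chemical for 48 h at up to 100 uM.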

[3] = read-out: Glutamate-cysteine ligase regulatory (GCLM), GCLM (gene 2730); assay: LTEA_HepaRG_GCLM: Life Technologies and Expression Analysis (LTEA) Assay for Glutamate-cysteine ligase regulatory (GCLM) using HepaRG (AID 2283500)
Outline: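 Differentiated human HepaRG cells exposed 48 h in serum-free induction medium to 8-point half-log concentrations (top 100 uM, 0.5% DMSO), in duplicate. GCLM mRNA quantified by qRT-PCR, normalized to ACTB, GAPDH, POLR2A; bidirectional fitting versus DMSO.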

[4] = read-out: Glutathione S-transferase M3 (GSTM3), GSTM3 (gene 2947); assay: LTEA_HepaRG_GSTM3: Life Technologies and Expression Analysis (LTEA) Assay for Glutathione S-transferase M3 (GSTM3) using HepaRG (AID 2283501)
Outline: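 HepaRG, plated 48 h, then serum-free induction medium; test chemical 48 h, duplicate; 100 uM top, half-log x8, 0.5% DMSO. Read-out: GSTM3 mRNA (TaqMan qRT-PCR, Fluidigm array). Bidirectional fit vs DMSO.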

[5] = read-out: Heat shock 70 kDa protein 1 (HSPA1A), gene 3303; assay: LTEA_HepaRG_HSPA1A: Life Technologies and Expression Analysis (LTEA) Assay for Heat shock 70 kDa protein 1 (HSPA1A) using HepaRG (AID 2283502)
Outline: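 Differentiated human HepaRG cells in serum-free induction medium were exposed in duplicate for 48 h to eight concentrations (top 100 uM, half-log steps, 0.5% DMSO). HSPA1A mRNA was quantified by qRT-PCR, normalized to ACTB, GAPDH and POLR2A, and fitted bidirectionally against DMSO.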

[6] = read-out: 3-Hydroxy-3-Methylglutaryl-CoA Synthase 2 (HMGCS2), HMGCS2 (gene 3158); assay: LTEA_HepaRG_HMGCS2: Life Technologies and Expression Analysis (LTEA) Assay for 3-Hydroxy-3-Methylglutaryl-CoA Synthase 2 (HMGCS2) using HepaRG (AID 2283504)
Outline: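 HepaRG, plated 48 h then switched to serum-free induction media; cmpd 8-pt, max 100 uM, 1/2-log, 0.5% DMSO, n=2, 48 h. HMGCS2 mRNA by Fluidigm TaqMan qRT-PCR, ACTB/GAPDH/POLR2A norm; bidirectional fit vs DMSO.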

HGF (gene 3082) = assay: LTEA_HepaRG_HGF: Life Technologies and Expression Analysis (LTEA) Assay for Hepatocyte Growth Facto (HGF) using HepaRG (AID 2283505)
Outline: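 Read-out is HGF transcript level by qRT-PCR, normalized to three housekeeping genes, fitted bidirectionally against 0.5% DMSO vehicle. Human HepaRG cells received test chemicals for 48 h at up to 100 uM.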

[7] = read-out: Insulin Like Growth Factor 1 (IGF1), IGF1 (gene 3479); assay: LTEA_HepaRG_IGF1: Life Technologies and Expression Analysis (LTEA) Assay for Insulin Like Growth Factor 1 (IGF1) using HepaRG (AID 2283506)
Outline: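 Differentiated human HepaRG cells were dosed for 48 h in serum-free induction medium with 0.5% DMSO, eight half-log concentrations up to 100 uM, in duplicate. IGF1 mRNA was quantified by qRT-PCR normalized to ACTB, GAPDH, POLR2A; bidirectional fitting versus DMSO.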

[8] = read-out: Intercellular Adhesion Molecule 1 (ICAM1), ICAM1 (gene 3383); assay: LTEA_HepaRG_ICAM1: Life Technologies and Expression Analysis (LTEA) Assay for Intercellular Adhesion Molecule 1 (ICAM1) using HepaRG (AID 2283507)
Outline: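 Readout is qRT-PCR mRNA level, normalized to three housekeeping genes and fitted bidirectionally against 0.5% DMSO vehicle. Human HepaRG cultures received compound for 48 h, top concentration 100 uM with half-log dilutions.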

[9] = read-out: Insulin-like growth factor-binding protein 1 (IGFBP1), IGFBP1 (gene 3484); assay: LTEA_HepaRG_IGFBP1: Life Technologies and Expression Analysis (LTEA) Assay for Insulin-like growth factor-binding protein 1 (IGFBP1) using HepaRG (AID 2283508)
Outline: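 Thawed HepaRG cells are plated for 48 h, switched to serum-free induction medium, then dosed in duplicate for another 48 h (100 uM top, half-log steps). Lysates in RLT go to qRT-PCR, and gain or loss of signal is fitted relative to vehicle.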

[10] = read-out: Interleukin 6 (IL6), IL6 (gene 3569); assay: LTEA_HepaRG_IL6: Life Technologies and Expression Analysis (LTEA) Assay for Interleukin 6 (IL6) using HepaRG (AID 2283509)
Outline: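 HepaRG cells exposed in duplicate for 48 h to eight half-log concentrations, top 100 uM, in 0.5% DMSO serum-free induction medium. mRNA measured by qRT-PCR, normalized to ACTB, GAPDH and POLR2A. Bidirectional fit versus DMSO.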

[11] = read-out: Interleukin 6 Receptor (IL6R), IL6R (gene 3570); assay: LTEA_HepaRG_IL6R: Life Technologies and Expression Analysis (LTEA) Assay for Interleukin 6 Receptor (IL6R) using HepaRG (AID 2283510)
Outline: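 Differentiated human HepaRG cells, plated 48 h then switched to serum-free induction medium, were dosed in duplicate for 48 h at eight half-log concentrations up to 100 uM in 0.5% DMSO. IL6R mRNA quantified by qRT-PCR, normalized to ACTB/GAPDH/POLR2A; bidirectional fit versus DMSO.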

[12] = read-out: Potassium channel subfamily K member 1 (KCNK1), KCNK1 (gene 3775); assay: LTEA_HepaRG_KCNK1: Life Technologies and Expression Analysis (LTEA) Assay for Potassium channel subfamily K member 1 (KCNK1) using HepaRG (AID 2283511)
Outline: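 Differentiated HepaRG cells, 48 h exposure in serum-free induction medium with 0.5% DMSO; 8 concentrations, half-log from 100 uM, duplicate. KCNK1 mRNA by qRT-PCR, normalized to ACTB, GAPDH, POLR2A; bidirectional fit vs DMSO.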

[13] = read-out: Keratin 19 (KRT19), KRT19 (gene 3880); assay: LTEA_HepaRG_KRT19: Life Technologies and Expression Analysis (LTEA) Assay for Keratin 19 (KRT19) using HepaRG (AID 2283512)
Outline: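 KRT19 transcript levels, measured by Fluidigm qRT-PCR against three housekeeping genes, are fitted for gain or loss of signal relative to DMSO. Human HepaRG cells receive test chemicals (top 100 uM, half-log steps, 0.5% DMSO) for 48 hours.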

[14] = read-out: JUN Transcription Factor, JUN (gene 3725); assay: LTEA_HepaRG_JUN: Life Technologies and Expression Analysis (LTEA) Assay for JUN Transcription Factor using HepaRG (AID 2283513)
Outline: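 Differentiated HepaRG cells were exposed to chemicals for 48 h in serum-free induction medium, 8 concentrations from 100 uM in half-log steps, 0.5% DMSO vehicle, in duplicate. JUN mRNA was quantified by TaqMan qRT-PCR, normalized to ACTB, GAPDH, POLR2A.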

[15] = read-out: Lipase C (LIPC), LIPC (gene 3990); assay: LTEA_HepaRG_LIPC: Life Technologies and Expression Analysis (LTEA) Assay for Lipase C (LIPC) using HepaRG (AID 2283514)
Outline: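 HepaRG cells, 48 h after plating, treated in duplicate for 48 h in serum-free induction medium over 8 half-log concentrations from 100 uM, 0.5% DMSO. LIPC mRNA by TaqMan qRT-PCR normalized to ACTB/GAPDH/POLR2A; bidirectional fit versus DMSO.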

[16] = read-out: Lipoprotein lipase (LPL), LPL (gene 4023); assay: LTEA_HepaRG_LPL: Life Technologies and Expression Analysis (LTEA) Assay for Lipoprotein lipase (LPL) using HepaRG (AID 2283515)
Outline: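 Differentiated HepaRG cells, plated 48 h, then exposed 48 h in serum-free induction medium to 8 concentrations (top 100 uM, half-log steps) in 0.5% DMSO, duplicate. LPL mRNA measured by qRT-PCR, normalized to ACTB, GAPDH and POLR2A.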

[17] = read-out: MicroRNA 122 (MIR122), gene 406906; assay: LTEA_HepaRG_MIR122: Life Technologies and Expression Analysis (LTEA) Assay for MicroRNA 122 (MIR122) using HepaRG (AID 2283516); further: the transcript read is the microRNA miR-122
Outline: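 Differentiated human HepaRG cells were exposed 48 h in serum-free induction medium to eight half-log concentrations (top 100 uM, 0.5% DMSO). Transcript level was measured by TaqMan qRT-PCR, normalized to ACTB, GAPDH and POLR2A, and fitted bidirectionally versus DMSO.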

[18] = read-out: matrix metalloproteinase-10 (MMP10), MMP10 (gene 4319); assay: LTEA_HepaRG_MMP10: Life Technologies and Expression Analysis (LTEA) Assay for matrix metalloproteinase-10 (MMP10) using HepaRG (AID 2283517)
Outline: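 Differentiated HepaRG cells in serum-free induction medium exposed 48 h in duplicate to 8-point half-log series up to 100 uM in 0.5% DMSO. mRNA quantified by qRT-PCR, normalised to ACTB, GAPDH, POLR2A; bidirectional fit versus DMSO.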

Measured: outcome

Cc1cc(C)c(O)c(C)c1
inactive: all assays above

OC1CCCCC1
not listed: [1] | [8]
inactive: all other assays above

CC(C)CCCCCCOC(=O)CCCCC(=O)OCCCCCCC(C)C
not listed: [1] | [8]
inactive: all other assays above

CCCCCCCCCCCCN1CCCC1=O
not listed: [1] | [8]
inactive: all other assays above
